For 4 compounds, Potency results are on record in PubChem BioAssay AID504421 (National Center for Advancing Translational Sciences (NCATS), 2011).

The other results are listed elsewhere or left out. Calls of active or inactive are those of the source. The call rests on the fitted dose curve.

In the assay the target is Dual specificity protein kinase CLK4 (Homo sapiens) (UniProt Q9HAZ1). Kind of assay: Kinase Inhibition Study on Inhibitors of CDC-like Kinase 4 (Reaction Biology data): SAR round 2. The following applies: Reaction Biology kinase assay, 10 uM ATP. The text has this: NIH Molecular Libraries Probe Production Centers Network [MLPCN] NIH Chemical Genomics Center [NCGC] MLPCN Grant: 1R03MH084827-01 Assay Submitter (PI): Tom Misteli NCGC Assay Overview: Alternative splicing of pre-mRNAs plays a major role in the regulation of eukaryotic gene expression. Alternative splicing is now thought to be one of the primary reasons for the complexity of higher organisms leading to an average of three protein isoforms per gene. Aberrant splicing can lead to a number of diseases and is known to play a role in rare genetic diseases such as progeria syndrome. Hutchinson-Gilford Progeria Syndrome (HGPS) is a pediatric premature aging disease caused by a spontaneous mutation in the lamin A/C (LMNA) gene due to a single point mutation in the lamin A gene effecting 1 in 4 million people. To identify both specific splicing modulators of the lamin A gene as well as general splicing modulators, a cell-based HTS assay was developed using a minigene reporter system (AIDs, 1459 & 1487). […] This AID summarizes the characterization of lead compounds in Clk4.
Chain of Dual specificity protein kinase CLK4 (Homo sapiens) (Q9HAZ1 whole entry, looked up, canonical isoform): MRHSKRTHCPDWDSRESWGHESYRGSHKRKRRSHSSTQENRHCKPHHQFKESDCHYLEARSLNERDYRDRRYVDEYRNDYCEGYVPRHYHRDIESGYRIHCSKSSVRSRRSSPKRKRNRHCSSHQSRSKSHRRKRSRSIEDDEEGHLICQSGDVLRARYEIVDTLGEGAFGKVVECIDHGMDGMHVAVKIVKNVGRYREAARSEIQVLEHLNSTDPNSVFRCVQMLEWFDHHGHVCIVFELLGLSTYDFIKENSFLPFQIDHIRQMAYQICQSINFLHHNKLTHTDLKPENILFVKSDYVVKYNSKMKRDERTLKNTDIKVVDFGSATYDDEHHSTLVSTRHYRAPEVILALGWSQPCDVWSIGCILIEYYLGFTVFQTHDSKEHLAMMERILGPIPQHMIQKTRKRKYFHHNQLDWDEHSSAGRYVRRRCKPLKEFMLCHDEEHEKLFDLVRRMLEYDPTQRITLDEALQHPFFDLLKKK
All kinase reactions were performed using 10 uM ATP in the assay. 100% activity was taken from kinase reactions with DMSO alone (the vehicle used for compound stock solutions).
Take `CC(Nc1ncnc2ccc(-c3ccc4c(c3)OCO4)cc12)c1ccco1` (centres undefined): the Potency is 7600 nM (active).

On to `CN(Cc1cncn1C)c1ncnc2ccc(-c3ccc4c(c3)OCO4)cc12`, for which the Potency is 507 nM (active).

`c1nc(N2CCOCC2)c2cc(-c3ccc4c(c3)OCO4)ccc2n1`: the Potency was 135 nM (active).

In the case of `c1coc(CCNc2ncnc3ccc(-c4ccc5c(c4)OCO5)cc23)c1`, the Potency was 42 nM (active).
